HCMV antiviral: qHTS Assay for inhibitors of the human cytomegalovirus (HCMV). HFF cells, HCMV-luciferase reporter, 72 h; hits give low values. activity change, negative = inhibition, % at 57.5 µM. hit rate 4.5% among 410,000; in the data active means activity change below about -60%; inconclusive means no clear call, values can overlap the other calls; inactive means above about -39%; further: on the % scale 0 is the no-effect control and ±100 the full control effect
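Human foreskin fibroblasts infected with luciferase-reporter HCMV at MOI 1 PFU/cell, compounds at two doses. Luciferase measured 72 h post infection; normalized to buffer-only basal and Salinomycin (10uM) controls.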
Pf growth 96h: Primary qHTS for delayed death inhibitors of the malarial parasite plastid, 96 hour incubation; P. falciparum luciferase reporter growth, 96 h; hit rate 6.9% among 320,000; Potency, µM (highest dose often 28.7 µM), inactives show top-dose activity change, negative = inhibition, actives largely listed as inhibitors; further: potency means the concentration at half of the fitted maximal effect; on the % scale 0 is the no-effect control and ±100 the full control effect
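Plates of compound plus infected erythrocytes (2% hematocrit, 0.05% parasitemia final) incubate 96 hours, 37 C, 5% CO2. Detection reagent added; reduced luminescence from the parasites' luciferase reporter flags inhibition.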
Shiga inhibitor: A qHTS for Small Molecule Inhibitors of Shiga Toxin | hit rate 9.2% among 290,000 | inhibition, % at 38.7 µM | Vero cells, Shiga toxin protein synthesis inhibition reporter; in the data active means inhibition mostly above about 28%, no sharp cut-off; inactive means mostly below about 43%; further: 0% is about no effect
Pf growth 48h: Primary qHTS for delayed death inhibitors of the malarial parasite plastid, 48 hour incubation. P. falciparum luciferase growth in erythrocytes, 48 h. Potency, µM (doses to about 28.7 µM), without a hit: at the top dose activity change, negative = inhibition, most hits filed as inhibitors. hit rate 5.9% among 310,000; further: potency means the concentration at half of the fitted maximal effect; on the % scale 0 is the no-effect control and ±100 the full control effect
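Parasite viability was followed by luminescence of a genomically integrated firefly luciferase. Cultures held 0.1% parasitemia at 2% hematocrit (final), incubated under 5% CO2 at 37 C.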
CHX counter: Cycloheximide Counterscreen for Small Molecule Inhibitors of Shiga Toxin | hit rate 12% among 300,000 | max response, % | cell reporter, cycloheximide protein synthesis inhibition counterscreen; in the data active means max response mostly above about 13%, no sharp cut-off; inactive means mostly below about 14%; further: read at 38.3 µM for the half of the compounds with a filed dose; 0% is about no effect
Starred values were filed as active, the others as inactive; ? = inconclusive; . = no result shown; + = active, no number; [ ] = remark or other dose. Sampled rows, rich in hits. Any-hit rate of the full collection: about 20%. Unless noted, the call rests on the fitted dose curve; in most records, active means well fitted inhibition curve with a large enough effect; inconclusive means small, poorly fitted or top-dose-only effect, or another doubt; inactive means no such curve, though single readings can be large or run the other way.

SMILES	HCMV antiviral	Pf growth 96h	Shiga inhibitor	Pf growth 48h	CHX counter
Clc1cccc(/C=N/Nc2ncnc3ccccc23)c1	100	?	62*	-75%	35*
CC1Cc2ccccc2N1C(=O)CSc1ncc(-c2ccc(F)cc2)n1C (configuration not stated)	-20	26%	75*	79%	61*
O=C(O)[C@@H]1CC(O)CN1C(=O)CCc1c[nH]c2ccccc12 (some centres not stated)	92	0%	22	0%	3
Cc1cc(C(=O)Nc2ccccn2)cs1	55	.	48*	433%	37*
O=C(COC(=O)c1ccc2ccccc2n1)c1ccccc1	4	-10%	52	-9%	46*
Cc1nc2scc(-c3ccccc3)c2c(=O)o1	-23	?	-21	8%	-6
CCN1C(=O)[C@H]2[C@@H](c3ccc(C(F)(F)F)cc3)N[C@]3(CCCN(CC4CCCCC4)C3=O)[C@H]2C1=O	-2	.	.	.	.
N=C1/C(=C\c2ccc(OC(=O)c3ccccc3Cl)cc2)C(=O)N=C2SC(N3CCOCC3)=NN12	26	0%	58*	12%	24*
COc1cccc(CNC(=O)c2cc(=O)[nH]c3ccc(S(=O)(=O)N4CCOCC4)cc23)c1	-10	11%	.	-11%	.
O=S(=O)(NCC(c1ccco1)N1CCOCC1)c1ccc(F)cc1 (configuration not stated)	7	.	.	.	.
COC(=O)c1ccc2[nH]c3cccc(/C(=C/c4ccccc4)c4ccccc4)c3c2c1	-10	3.7µM*	13	?	-3
Cc1cc(C)cc(N2C(=O)CS(=O)(=O)C23C(=O)N(Cc2ccc(F)cc2)c2ccc(C)cc23)c1 (configuration not stated)	-5	.	.	.	.
O=C1CN(c2nc(-c3cccs3)nc3sc4c(c23)CCCC4)CCN1	0	?	58*	-22%	35*
COc1ccc(NC(=O)COC(=O)c2ccc(S(=O)(=O)N3CCCCC3)cc2)c(OC)c1	-1	.	.	.	.
COCCCn1c(=O)c2sccc2n2c(CCCC(=O)Nc3cccc(OC)c3)nnc12	-37	.	.	.	.
Cc1csc(NC(=O)CCc2nc3ccccc3s2)n1	38	-3%	37	-2%	24*
CCCCN(C)C(=O)c1sc(=O)n(Cc2c(C)noc2C)c1C	-33	.	.	.	.
COC(=O)[C@@H]1[C@@H](CO)[C@@H]2Cn3c(ccc(Br)c3=O)[C@H]1N2C(=O)Cc1ccccn1	4	.	.	.	.
Cn1cc(C(=O)Nc2ccccn2)c(=O)c2ccccc21	292	?	47*	159%	20*
NC(=O)c1cc(S(=O)(=O)N2CC=C(c3ccccc3)CC2)cs1	?	6%	-6	-5%	-4
O=C(NCCOC(=O)c1ccc(S(=O)(=O)N2CCOCC2)cc1)c1cccnc1	-8	2.3µM*	-5	1%	-3
COc1ccc(/C=N/NC(=O)c2cc(C)n(-c3ccccc3)c2C)cc1OC	?	-20%	87*	29%	25*
Cc1cccc(NS(=O)(=O)c2cc(OCC(N)=O)c(C)cc2Cl)c1	28	-16%	-8	-12%	-5
O=C(CCSCCc1ccccn1)Nc1ccc(Cc2ccncc2)cc1	34	12µM*	-6	?	0
CCCOc1ccc(-c2csc(N)n2)cc1[N+](=O)[O-]	-32	24%	+	83%	45*
SMILES	HCMV antiviral	Pf growth 96h	Shiga inhibitor	Pf growth 48h	CHX counter
O=C(CCC1CCCN(C(=O)c2ccc3c(c2)OCO3)C1)NCc1ccc(F)c(F)c1 (configuration not stated)	-3	?	41*	?	15*
COc1ccccc1N(C)S(=O)(=O)c1ccc(C(=O)O)cc1	?	-4%	3	13%	-2
Cc1ccc(S(=O)(=O)NCC(=O)OCc2ccccc2Br)cc1	-20	9.3µM*	-18	40%	-1
COc1ccc(C2=Nn3c(nnc3-c3ccccc3OC)SC2)c(OC)c1	.	.	-7	.	-1
O=c1c2ccccc2nc(N/N=C/c2ccc(O)cc2)n1O	9	3%	21	?	3
COc1ccc(/C=C2/SC(=O)NC2=O)cc1	3	13µM*	52*	73%	39*
O=C(Nc1nc(-c2ccccn2)cs1)c1ccco1	-13	?	89*	?	54*

Bioassay records as filed in PubChem BioAssay.
